Assay [1] in a line: ATG_CRE_CIS: Attagene CIS-FACTORIAL HepG2 Assay for human cAMP Responsive Element (CRE) binding protein 3 (AID 2282926). Conditions: HepG2 CRE cis-reporter, Attagene multiplexed mRNA; actives raise or lower the signal. Summed up: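 Readout: fluorescently labelled reporter transcripts resolved by capillary electrophoresis after RT-PCR, taken 24 h post-dosing in transfected HepG2. Endogenous transcription factor activity drives each cis-element reporter; gain or loss of signal fitted relative to DMSO control.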

For assay [2], the target named is CCAAT/enhancer-binding protein beta (Homo sapiens) (UniProt P17676). As to the kind of experiment: ATG_C_EBP_CIS: Attagene CIS-FACTORIAL HepG2 Assay for human CCAAT/Enhancer Binding Protein (C/EBP) beta (AID 2282927). Conditions: HepG2 Attagene cis-factorial transcription factor reporter; actives raise or lower the signal. Summed up:
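Endogenous transcription factor activity in human liver HepG2 cells is inferred from induction of a CEBPB-linked reporter mRNA. Exposure lasts 24 h; activity is fitted in both directions relative to DMSO.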

Assay [3] is described as follows: ATG_CMV_CIS: Attagene CIS-FACTORIAL HepG2 Assay for human CMV (Internal Marker) (AID 2282928).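 Also: endpoint acts as a background internal control marker rather than a target.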 Conditions: HepG2 CMV promoter reporter, transcription factor profiling; actives raise or lower the signal. Summed up:
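Readout: fluorescent reporter cDNA fragments separated by capillary electrophoresis after RT-PCR and HpaI cut. Cells: HepG2 carrying transfected cis-promoter reporter constructs, dosed 24 h. Endpoint serves as background internal-marker control, fit bidirectionally versus DMSO.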

Assay [4] can be described thus: ATG_DR4_LXR_CIS: Attagene CIS-FACTORIAL HepG2 Assay for human Liver X Receptor (LXR), DR4 submotif (AID 2282929). Conditions: HepG2 Attagene DR4 cis-reporter, mRNA transcription; actives raise or lower the signal. The gist of the method:
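Measures endogenous transcription factor activity via a DR4-driven reporter transcript in human HepG2 cells. Compounds incubated 24 h; mRNA quantified by RT-PCR and capillary electrophoresis, analysed as gain or loss of signal versus DMSO.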

Assay [5] deals with Aryl hydrocarbon receptor (Homo sapiens) (UniProt P35869). Kind of assay: ATG_Ahr_CIS: Attagene CIS-FACTORIAL HepG2 Assay for human Aryl Hydrocarbon Receptor (Ahr) (AID 2282930). Conditions: HepG2 AhR cis-factorial reporter transcription; actives raise or lower the signal. The gist of the method: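 Transient MRTU transfection of HepG2 → 24 h compound exposure → total RNA, oligo(dT) RT → PCR, 6-FAM extension, HpaI cut → CE fluorescence. DMSO = baseline; bidirectional curve fit.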
Aryl hydrocarbon receptor (Homo sapiens), sequence (P35869 whole entry, looked up): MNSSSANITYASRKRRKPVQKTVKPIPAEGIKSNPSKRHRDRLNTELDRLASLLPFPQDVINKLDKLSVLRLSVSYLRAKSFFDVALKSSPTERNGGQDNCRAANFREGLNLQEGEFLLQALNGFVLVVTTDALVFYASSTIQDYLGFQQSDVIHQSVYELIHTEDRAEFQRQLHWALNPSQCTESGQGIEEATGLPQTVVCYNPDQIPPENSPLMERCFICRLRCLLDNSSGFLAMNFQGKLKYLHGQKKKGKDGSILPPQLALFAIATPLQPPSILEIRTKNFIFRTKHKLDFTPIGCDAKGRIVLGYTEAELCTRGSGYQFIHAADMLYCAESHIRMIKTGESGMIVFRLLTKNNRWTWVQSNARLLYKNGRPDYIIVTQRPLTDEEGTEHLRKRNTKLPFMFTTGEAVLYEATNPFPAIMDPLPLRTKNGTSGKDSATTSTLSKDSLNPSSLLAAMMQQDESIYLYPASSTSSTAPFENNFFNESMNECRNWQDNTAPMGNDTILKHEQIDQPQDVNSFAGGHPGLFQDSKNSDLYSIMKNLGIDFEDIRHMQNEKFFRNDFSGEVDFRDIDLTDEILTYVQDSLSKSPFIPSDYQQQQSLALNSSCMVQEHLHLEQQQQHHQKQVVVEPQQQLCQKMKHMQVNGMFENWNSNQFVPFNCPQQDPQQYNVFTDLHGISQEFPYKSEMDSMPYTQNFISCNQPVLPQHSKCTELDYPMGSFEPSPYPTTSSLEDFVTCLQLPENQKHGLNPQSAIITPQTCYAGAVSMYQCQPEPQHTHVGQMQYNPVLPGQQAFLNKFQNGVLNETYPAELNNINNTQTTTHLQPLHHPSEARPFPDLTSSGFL

The nature of assay [6]: ATG_AP_1_CIS: Attagene CIS-FACTORIAL HepG2 Assay for human Activator Protein 1 (AP-1) (AID 2282931). Conditions: HepG2 Attagene cis-factorial AP-1 reporter mRNA; actives raise or lower the signal. Summed up: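 Bidirectional concentration-response fitting against DMSO controls. Underlying signal: reporter mRNA from cis-promoter constructs in transiently transfected HepG2, measured after 24 h by RT-PCR and capillary electrophoresis.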

The nature of assay [7]: ATG_AP_2_CIS: Attagene CIS-FACTORIAL HepG2 Assay for human Activator Protein 2 (AP-2) (AID 2282932). Conditions: HepG2 AP-2 cis-reporter, Attagene transcription factor profiling; actives raise or lower the signal. Summed up: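 Endogenous transcription factor activity is reported through transfected multiplex reporter constructs in HepG2, after 24 h of compound exposure. Transcripts were quantified by RT-PCR and capillary electrophoresis of fluorescent fragments. Bidirectional fit against DMSO.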

A short description of assay [8]: ATG_BRE_CIS: Attagene CIS-FACTORIAL HepG2 Assay for human Bone Morphogenetic Protein (BMP) Response Element (BRE) (AID 2282933). Conditions: HepG2 BMP response element reporter, Attagene transcription factor profiling; actives raise or lower the signal. The gist of the method:
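HepG2 cells transiently transfected with multiplexed cis-element reporter units were dosed with chemical for 24 h. Reporter mRNA was measured by RT-PCR with fluorescent labelling, HpaI digestion and capillary electrophoresis; bidirectional fitting relative to DMSO.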

Assay [9] has as its target Retinoic acid receptor alpha (Homo sapiens) (UniProt P10276). As to the kind of experiment: ATG_DR5_RAR_CIS: Attagene CIS-FACTORIAL HepG2 Assay for human Retinoic Acid Receptor Alpha (RARE), DR5 submotif (AID 2282934).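 As to AC50: reporter responds to endogenous RAR alpha beta and gamma in HepG2 not RARA alone.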 Conditions: HepG2 Attagene cis-factorial RARE DR5 reporter, mRNA; actives raise or lower the signal. The gist of the method: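 Transient MRTU transfection of HepG2; 24 h compound treatment; TriZol RNA, oligo(dT) RT, PCR, FAM labelling, capillary electrophoresis. Bidirectional fit vs DMSO. Endogenous TF activity at DR5 RARE.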

For assay [10], the target named is Transcription factor E2F1 (Homo sapiens) (UniProt Q01094). Kind of assay: ATG_E2F_CIS: Attagene CIS-FACTORIAL HepG2 Assay for human E2F Transcription Factor 1 (AID 2282935). Conditions: HepG2 Attagene cis-reporter, E2F reporter RNA transcripts; actives raise or lower the signal. The gist of the method:
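Gain or loss of reporter transcript, fitted against DMSO, reflects E2F1-driven transcription. Transiently transfected HepG2 dosed 24 h before RNA isolation. Quantified by fluorescent RT-PCR products separated by capillary electrophoresis.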

The nature of assay [11]: ATG_E_Box_CIS: Attagene CIS-FACTORIAL HepG2 Assay for human Enhancer Box (E-box) (AID 2282936). Conditions: HepG2 E-box cis-reporter transcription, actives raise or lower the signal. Summed up:
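E-box-driven reporter transcripts measured in transiently transfected HepG2 after 24 h exposure: RNA reverse-transcribed, PCR-amplified, fluorescently labelled, digested and resolved by capillary electrophoresis. Gain or loss relative to DMSO.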

Assay [12] is described as follows: ATG_M_61_CIS: Attagene CIS-FACTORIAL HepG2 Assay for M61 Transcription Factor (Internal Marker) (AID 2282937). Conditions: HepG2 Attagene CIS-FACTORIAL M61 internal marker reporter; actives raise or lower the signal. Summed up:
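Fluorescence from labelled cDNA fragments, separated by capillary electrophoresis, quantifies reporter induction. HepG2 cells bearing transiently transfected cis-promoter MRTUs were incubated with test chemical for 24 h; DMSO defined baseline for gain/loss fitting.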

Assay [13] is described as follows: ATG_EGR_CIS: Attagene CIS-FACTORIAL HepG2 Assay for human Early Growth Response 1 (EGR1) (AID 2282938). Conditions: HepG2 Attagene CIS-FACTORIAL EGR reporter mRNA; actives raise or lower the signal. Summed up:
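Cell-based multiplex transcription assay: HepG2 carrying transfected cis-element reporter units, 24 h chemical treatment. Fluorescence from capillary electrophoresis of RT-PCR products gives mRNA levels; fitting is bidirectional relative to DMSO.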

Assay [14] can be described thus: ATG_M_19_CIS: Attagene CIS-FACTORIAL HepG2 Assay for M19 Transcription Factor (Internal Marker) (AID 2282939). Conditions: HepG2 Attagene CIS-FACTORIAL M19 internal marker reporter; actives raise or lower the signal. The gist of the method:
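HepG2 cells transiently transfected with cis-regulated multiple reporter transcription units were dosed for 24 h; reporter mRNA was quantified by RT-PCR, 6-FAM primer-extension labelling, HpaI digestion and capillary electrophoresis, with bidirectional fitting against DMSO baseline.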

Assay [15] can be described thus: ATG_Ets_CIS: Attagene CIS-FACTORIAL HepG2 Assay for human Erythroblast Transformation Specific (ETS) (AID 2282941). Conditions: HepG2 ETS cis-reporter transcription, actives raise or lower the signal. Summed up:
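RT-PCR/capillary electrophoresis fluorescence read-out of reporter mRNA; HepG2 transient multi-reporter transfection; 24 h compound exposure; gain or loss of signal fitted bidirectionally relative to DMSO.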

The target in assay [16] is Hepatocyte nuclear factor 3-beta (Homo sapiens) (UniProt Q9Y261). As to the kind of experiment: ATG_FoxA2_CIS: Attagene CIS-FACTORIAL HepG2 Assay for human Forkhead box A2 (FOXA2) (AID 2282942). Conditions: HepG2 cis-reporter transcription factor activity, 24 h; actives raise or lower the signal. Summed up: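 In transiently transfected human HepG2 cells, promoter-driven reporter mRNA levels after 24 h chemical exposure are determined via RT-PCR with capillary electrophoresis. DMSO serves as baseline for bidirectional fitting.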
Hepatocyte nuclear factor 3-beta (Homo sapiens), sequence (Q9Y261 whole entry, looked up): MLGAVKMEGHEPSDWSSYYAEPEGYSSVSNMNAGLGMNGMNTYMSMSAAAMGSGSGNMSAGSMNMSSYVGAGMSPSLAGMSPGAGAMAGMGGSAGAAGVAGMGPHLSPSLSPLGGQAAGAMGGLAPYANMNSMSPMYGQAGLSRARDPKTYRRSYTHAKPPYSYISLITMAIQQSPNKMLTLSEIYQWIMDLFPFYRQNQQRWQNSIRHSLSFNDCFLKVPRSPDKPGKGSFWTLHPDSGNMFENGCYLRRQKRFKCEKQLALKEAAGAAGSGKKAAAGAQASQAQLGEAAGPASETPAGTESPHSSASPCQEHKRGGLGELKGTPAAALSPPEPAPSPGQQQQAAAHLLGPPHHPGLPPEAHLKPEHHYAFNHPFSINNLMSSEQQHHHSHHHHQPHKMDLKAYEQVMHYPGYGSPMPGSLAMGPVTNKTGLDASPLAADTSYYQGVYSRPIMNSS

Assay [17] is described as follows: ATG_FoxO_CIS: Attagene CIS-FACTORIAL HepG2 Assay for human Forkhead box O (FoxO) (AID 2282943). Conditions: HepG2 Attagene cis-reporter, FoxO element, mRNA; actives raise or lower the signal. Summed up:
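HepG2, transient MRTU transfection (cis element, endogenous TFs). Dose 24 h. TriZol RNA → oligo(dT) RT → PCR → 6-FAM primer extension → HpaI cut → CE. Gain/loss vs DMSO.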

The target in assay [18] is Bile acid receptor (Homo sapiens) (UniProt Q96RI1). As to the kind of experiment: ATG_IR1_CIS: Attagene CIS-FACTORIAL HepG2 Assay for human Nuclear Receptor Subfamily 1 Group H Member 4 (NR1H4), IR1 submotif (AID 2282946). Conditions: IR1 reporter transcription, actives raise or lower the signal. The gist of the method:
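HepG2 cells transiently transfected with multiplexed cis-element reporter units read endogenous transcription factor activity. After 24 h compound exposure, reporter mRNA was quantified by RT-PCR, fluorescent labelling, HpaI digestion and capillary electrophoresis; bidirectional fitting versus DMSO baseline.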

Assay [19] is described as follows: ATG_GATA_CIS: Attagene CIS-FACTORIAL HepG2 Assay for human GATA Binding Protein (AID 2282944). Conditions: HepG2 GATA cis-element reporter, Attagene multiplex mRNA; actives raise or lower the signal. The gist of the method: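 HepG2 cells transiently transfected with multiplexed cis-element reporter units reflecting endogenous transcription factor activity; reporter mRNA measured after 24 h dosing by RT-PCR, 6-FAM labeling, HpaI digestion and capillary electrophoresis. Bidirectional fitting versus DMSO baseline.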

Assay [20] is described as follows: ATG_GLI_CIS: Attagene CIS-FACTORIAL HepG2 Assay for human Zinc Finger Protein GLI1 (AID 2282945). Conditions: HepG2, Attagene cis-factorial reporter mRNA, GLI element; actives raise or lower the signal. Summed up: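 Bidirectional curve fits relative to DMSO, using reporter mRNA levels from RT-PCR plus capillary electrophoresis. Cells were HepG2 transiently carrying cis-regulated reporter constructs, harvested 24 h after dosing.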

Data on four compounds can be found in PubChem BioAssay (EPA / NIEHS).

SMILES strings stand for the structures. Activity calls are given as the source filed them. The calls were made as follows: active = hit-call score of the fitted dose curve at least 0.9, where 1 is the maximum; inactive = score below 0.9.

A word on the AC50: it is the concentration at which the activity in the assay is half-maximal.

Transcription factor E2F1 (Homo sapiens), sequence (Q01094 whole entry, looked up): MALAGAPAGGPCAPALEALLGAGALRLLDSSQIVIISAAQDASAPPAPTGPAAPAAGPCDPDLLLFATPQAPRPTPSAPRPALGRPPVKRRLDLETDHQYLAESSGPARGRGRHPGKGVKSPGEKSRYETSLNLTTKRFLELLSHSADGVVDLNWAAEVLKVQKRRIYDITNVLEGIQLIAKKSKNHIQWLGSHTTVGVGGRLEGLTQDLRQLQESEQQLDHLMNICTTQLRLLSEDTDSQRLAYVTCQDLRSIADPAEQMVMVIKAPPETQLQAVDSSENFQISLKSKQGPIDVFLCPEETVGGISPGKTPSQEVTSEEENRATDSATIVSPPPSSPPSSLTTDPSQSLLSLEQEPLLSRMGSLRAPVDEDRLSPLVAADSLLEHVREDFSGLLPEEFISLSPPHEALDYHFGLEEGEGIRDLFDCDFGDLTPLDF
Bile acid receptor (Homo sapiens), sequence (Q96RI1 whole entry, looked up): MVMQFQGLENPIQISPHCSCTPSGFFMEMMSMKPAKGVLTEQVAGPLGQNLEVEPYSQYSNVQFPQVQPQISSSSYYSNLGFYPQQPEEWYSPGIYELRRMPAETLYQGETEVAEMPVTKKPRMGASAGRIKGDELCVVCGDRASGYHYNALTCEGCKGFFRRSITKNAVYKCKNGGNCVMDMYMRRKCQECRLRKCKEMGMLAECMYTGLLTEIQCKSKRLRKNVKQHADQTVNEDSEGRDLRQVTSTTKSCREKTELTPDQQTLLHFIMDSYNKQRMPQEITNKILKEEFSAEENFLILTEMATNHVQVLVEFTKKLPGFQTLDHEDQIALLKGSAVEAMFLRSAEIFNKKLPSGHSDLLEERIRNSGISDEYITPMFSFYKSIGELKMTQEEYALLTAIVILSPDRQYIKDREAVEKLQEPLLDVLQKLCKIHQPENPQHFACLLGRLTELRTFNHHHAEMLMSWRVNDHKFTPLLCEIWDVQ
CCAAT/enhancer-binding protein beta (Homo sapiens), sequence (P17676 whole entry, looked up): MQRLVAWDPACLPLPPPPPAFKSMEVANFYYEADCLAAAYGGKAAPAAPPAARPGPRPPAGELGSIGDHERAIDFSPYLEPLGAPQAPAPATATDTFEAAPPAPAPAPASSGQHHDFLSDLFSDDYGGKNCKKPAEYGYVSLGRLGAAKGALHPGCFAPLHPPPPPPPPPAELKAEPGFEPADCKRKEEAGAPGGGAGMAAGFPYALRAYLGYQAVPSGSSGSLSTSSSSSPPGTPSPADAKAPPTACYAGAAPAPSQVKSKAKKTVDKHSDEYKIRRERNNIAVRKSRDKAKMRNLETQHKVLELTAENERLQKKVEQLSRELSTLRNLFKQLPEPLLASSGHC
Retinoic acid receptor alpha (Homo sapiens), sequence (P10276 whole entry, looked up): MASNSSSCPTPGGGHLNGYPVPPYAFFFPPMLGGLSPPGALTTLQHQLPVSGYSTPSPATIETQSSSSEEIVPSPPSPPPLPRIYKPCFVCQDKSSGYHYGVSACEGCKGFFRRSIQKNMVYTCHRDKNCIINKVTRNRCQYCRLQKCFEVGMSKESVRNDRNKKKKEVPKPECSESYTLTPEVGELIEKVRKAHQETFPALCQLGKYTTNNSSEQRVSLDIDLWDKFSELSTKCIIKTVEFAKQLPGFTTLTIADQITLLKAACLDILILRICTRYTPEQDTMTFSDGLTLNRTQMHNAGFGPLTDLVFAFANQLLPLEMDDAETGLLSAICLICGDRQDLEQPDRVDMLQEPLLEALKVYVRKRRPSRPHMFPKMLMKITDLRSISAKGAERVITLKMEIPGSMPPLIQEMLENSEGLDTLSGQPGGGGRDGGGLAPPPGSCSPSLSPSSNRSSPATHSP

As for `CCc1cc(Cc2cc(CC)cc(C(C)(C)C)c2O)c(O)c(C(C)(C)C)c1`, the AC50 in assay [1] was 19.1 µM (active); in [4], 14.8 µM (active); in assay [6], 9.51 µM (active); in [8], 4.81 µM (active); in [9], 2.28 µM (active); in assay [13], 18.5 µM (active). The result in assay [2], in assay [3], in assay [5], in assay [7], in assay [10] and in [11] was inactive. The compound was classed as inactive in [12], in [14], in assay [15], in assay [16], in assay [17] and in assay [18].
In the case of `C=C(C)C(=O)OCCOCCOCCOC(=O)C(=C)C`, the compound was classed as inactive in assay [1], in assay [2], in [3], in assay [4], in assay [5] and in assay [6]. For the same compound, the result in [7], in [8], in assay [9], in assay [10], in [11] and in assay [12] was inactive. Moreover, the outcome in [13], in assay [15], in assay [16], in assay [17], in [19] and in [20] was inactive.
For `COCCc1ccc(OCC(O)CNC(C)C)cc1` (stereo not drawn), the result in assay [1], in [2], in assay [3], in [4], in [5] and in [6] was inactive. The result in [7], in [8], in assay [9], in assay [10], in assay [11] and in assay [12] was inactive. The call in assay [14], in assay [15], in assay [16], in assay [17], in [19] and in assay [20] was inactive. Moreover, the compound was classed as inactive in [18].
For the compound `COc1cc([C@@H]2c3cc4c(cc3[C@@H](O[C@@H]3O[C@@H]5CO[C@@H](C)O[C@H]5[C@H](O)[C@H]3O)[C@H]3COC(=O)[C@H]23)OCO4)cc(OC)c1O`, the result in [1], in assay [2], in assay [3], in assay [4], in [5] and in assay [6] was inactive. In addition, the compound was classed as inactive in assay [7], in assay [8], in [9], in [10], in assay [11] and in assay [12]. For the same compound, the compound was classed as inactive in assay [13], in [15], in assay [16], in assay [17], in [19] and in assay [18].
